# Results reported in PubChem BioAssay AID1224864 (Chung Lab, Department of Pediatrics, Emory University, 2016).
# Several values for one entry are separate records, joined by “and”; a condition that tells them apart may be missing. Equal entries are not always repeated. Hit rate of the full screen: of about 2,000 compounds, about 20 (1%) were called active. How the calls were made is not given here. Only a selection was taken, and actives are over-represented in it overall. Residues, ends and D or L forms follow the SMILES beside them.
# Target: Cystic fibrosis transmembrane conductance regulator (Homo sapiens) (UniProt P13569)
# Sequence (P13569 whole entry, looked up, stated change not applied): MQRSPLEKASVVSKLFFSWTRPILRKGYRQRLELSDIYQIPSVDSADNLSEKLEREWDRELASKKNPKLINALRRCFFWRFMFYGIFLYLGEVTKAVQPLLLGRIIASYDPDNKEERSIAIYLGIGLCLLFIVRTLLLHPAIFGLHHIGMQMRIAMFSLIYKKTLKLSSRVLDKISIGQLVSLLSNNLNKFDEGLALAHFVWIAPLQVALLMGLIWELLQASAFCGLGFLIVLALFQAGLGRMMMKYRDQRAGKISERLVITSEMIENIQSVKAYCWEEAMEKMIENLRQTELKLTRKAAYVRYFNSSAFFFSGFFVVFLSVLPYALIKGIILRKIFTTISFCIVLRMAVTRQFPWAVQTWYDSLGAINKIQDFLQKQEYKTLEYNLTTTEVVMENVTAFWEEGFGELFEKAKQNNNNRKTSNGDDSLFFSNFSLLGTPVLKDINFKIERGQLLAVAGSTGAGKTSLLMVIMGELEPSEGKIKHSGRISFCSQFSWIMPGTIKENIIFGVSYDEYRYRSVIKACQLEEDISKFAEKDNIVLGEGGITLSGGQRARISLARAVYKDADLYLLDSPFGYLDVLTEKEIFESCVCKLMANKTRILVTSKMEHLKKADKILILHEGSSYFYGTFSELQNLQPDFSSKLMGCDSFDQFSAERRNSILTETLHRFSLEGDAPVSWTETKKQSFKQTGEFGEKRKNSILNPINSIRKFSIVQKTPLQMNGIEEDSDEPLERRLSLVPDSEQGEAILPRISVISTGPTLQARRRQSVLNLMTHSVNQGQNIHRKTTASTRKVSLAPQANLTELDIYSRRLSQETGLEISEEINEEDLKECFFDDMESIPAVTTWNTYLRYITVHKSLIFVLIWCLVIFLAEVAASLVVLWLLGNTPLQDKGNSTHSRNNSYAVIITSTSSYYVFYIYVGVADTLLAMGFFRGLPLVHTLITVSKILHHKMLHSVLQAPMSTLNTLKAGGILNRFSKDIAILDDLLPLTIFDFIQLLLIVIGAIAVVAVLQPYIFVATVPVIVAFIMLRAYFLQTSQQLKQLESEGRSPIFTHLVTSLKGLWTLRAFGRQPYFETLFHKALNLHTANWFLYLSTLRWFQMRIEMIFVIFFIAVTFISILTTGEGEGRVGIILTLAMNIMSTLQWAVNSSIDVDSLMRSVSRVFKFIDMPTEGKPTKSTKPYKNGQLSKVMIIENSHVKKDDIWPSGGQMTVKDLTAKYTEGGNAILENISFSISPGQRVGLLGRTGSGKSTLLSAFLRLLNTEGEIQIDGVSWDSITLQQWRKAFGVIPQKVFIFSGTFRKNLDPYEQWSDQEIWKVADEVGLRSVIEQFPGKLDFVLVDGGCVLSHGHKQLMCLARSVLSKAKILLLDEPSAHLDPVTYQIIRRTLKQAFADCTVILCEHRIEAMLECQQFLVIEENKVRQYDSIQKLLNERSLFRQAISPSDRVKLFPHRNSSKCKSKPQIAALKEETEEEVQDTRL
# Assay: correctors of F508del-CFTR surface localization, primary screen, imaging, HeLa, high-content microscopy, immunofluorescence (AID 1224864);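 further: HeLa cells stably expressing F508del-CFTR stained with 3G11 antibody against NBD1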;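 on plasma membrane CFTR intensity: mean immunofluorescence in a thin cell-margin band taken as plasma membrane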
# Conditions: PM immunofluorescence imaging, 24 h, at 10 µM, stronger effect = higher value, relative to vehicle wells set at 100; total CFTR intensity: measured here: total cellular F508del-CFTR signal
SMILES,plasma membrane CFTR intensity,total CFTR intensity
O=C(Oc1ccccc1)Oc1ccc2c(c1)oc(=O)c1ccccc12,120% (active),140%
O=C(Oc1ccc2c3c(c(=O)oc2c1)CCCC3)c1ccco1,89% (inactive),85%
CC1=C/C(=N\N=C2/NC(=O)C(CC(=O)Nc3ccccc3F)S2)CC(C)(C)C1 (configuration not stated),65% (inactive),65%
COc1cc(-c2nnc(-c3cccs3)o2)cc(OC)c1OC,96% (inactive),87%
CC1(C)Cc2ccccc2-c2n[nH]c(=S)n21,93% (inactive),97%
O=C(N/N=C\c1cc([N+](=O)[O-])ccc1N1CCOCC1)c1ccccn1,79% (inactive),75%
C=CCC1(Cl)C(=O)C(Cl)=C(N2CCOCC2)C1(OC)OC (configuration not stated),77% (inactive),77%
CCOC(=O)Cn1c(C)cc(=O)c2ccccc21,114% (inactive),113%
CC(=O)[C@H]1CC[C@H]2[C@@H]3CCC4=CC(=O)CC[C@]4(C)[C@H]3CC[C@]12C,81% (inactive),85%
C[C@@H]1C[C@H](Nc2ccccc2)c2ccccc2N1C(=O)c1cccnc1,97% (inactive),103%
COC(=O)c1ccc(NC(=O)c2ccccc2SC)cc1,81% (inactive),79%
O=C(NCC1CCCO1)c1ccc(OC2CCN(C(=O)C3CC3)CC2)cc1 (configuration not stated),83% (inactive),76%
CC(C)COC(=O)C1C(=O)CC(C)(O)C(C(=O)OCC(C)C)C1c1cccnc1 (configuration not stated),93% (inactive),100%
O=C(CCCCC(=O)NC1CCCC1)NC1CCCC1,90% (inactive),90%
COc1ccc2c(c1OC)C(C1c3c(cc4c(c3OC)OCO4)CCN1C)OC2=O (configuration not stated),116% (inactive),112%
CCn1c(C)cc2c(c1=O)C(c1ccccc1)C(C(=O)OC)=C(N)O2 (configuration not stated),90% (inactive),94%
Cc1ccc(N2CCN(C(=S)c3ccc(-c4cccc([N+](=O)[O-])c4)o3)CC2)cc1,81% (inactive),80%
CCc1cccc2c1NC1(CCCC1)CC2C (configuration not stated),74% (inactive),89%
COc1cc2ccc(=O)oc2c(O)c1OCC=C(C)C,86% (inactive),92%

SMILES,plasma membrane CFTR intensity,total CFTR intensity
COc1ccc(OC)c(NC2=C(Cl)C(=O)N(Cc3ccccc3)C2=O)c1,88% (inactive),100%
CC(=O)[C@@]1(O)CC[C@H]2[C@@H]3CCC4=CC(=O)CC[C@]4(C)[C@H]3CC[C@@]21C,88% (inactive),89%
COc1ccc2c(c1OC)C(=O)OC2C1c2c(cc3c(c2OC)OCO3)CCN1C (configuration not stated),138% (active),128%
Cc1ccc(/C=N/Nc2nc(C(C)(C)C)cs2)o1,135% (active),153%
Nc1ccc(N)c(C(=O)O)c1,77% (inactive),82%
COc1cccc(CC2CC(=O)N(c3ccc4c(C)cc(=O)oc4c3)C2=O)c1 (configuration not stated),77% (inactive),83%
Cc1cc(O)c(C(=O)Cc2csc(C)n2)c(O)c1,110% (active),127%
CC(COc1ccccc1)NC(C)C(O)c1ccc(O)cc1 (configuration not stated),104% (active),121%
CCCCOc1cc(C(=O)NCCN(CC)CC)c2ccccc2n1,105% (inactive) and 91% (inactive),109% and 93%
Cc1cccc2c(C(=O)O)cc(-c3cccnc3)nc12,94% (inactive),93%
CC(=O)SC1CC2=CC(=O)CCC2(C)C2CCC3(C)C(CCC34CCC(=O)O4)C12 (configuration not stated),177% (active),233%
COc1ccccc1Oc1c(C)oc2c(CN3CCN(CCO)CC3)c(O)ccc2c1=O,90% (inactive),89%
CC12CCCCN1CCCc1c2[nH]c2ccccc12 (configuration not stated),104% (inactive),100%
CCCCC/C=C\C[C@H](O)/C=C/c1cccc(C[C@H](O)CCCCO)n1,107% (active),126%
CN1C(=O)C(O)(CC(=O)c2ccccc2O)c2cc(Br)ccc21 (configuration not stated),159% (inactive),190%
COc1ccc(OC(C)C(=O)Nc2ccc([N+](=O)[O-])cc2)cc1 (configuration not stated),76% (inactive),72%
CN(C)c1cc(NC(=O)CN2CCOCC2)c2ccccc2n1,91% (inactive),88%
CC12CCC(C(=O)NNc3ccccc3)(C(=O)C1=O)C2(C)C (configuration not stated),92% (inactive),88%
COc1ccc2c(CC(=O)NCC3CCC(C(=O)O)CC3)cc(=O)oc2c1 (configuration not stated),92% (inactive),94%

SMILES,plasma membrane CFTR intensity,total CFTR intensity
CC(C)=CCC/C(C)=C/CC/C(C)=N/O,84% (inactive),87%
NCc1ccccc1COc1ccccc1,81% (inactive),83%
COc1ccc(/C=C\c2cc(OC)c(OC)cc2CC[N+](C)(C)C)cc1OC,81% (inactive),82%
Cn1c2[n+](c3ccc(Cl)cc3c1=O)Cc1ccccc1-2,78% (inactive),85%
C#C[C@]1(O)CC[C@H]2[C@@H]3CCc4cc(OC)ccc4[C@H]3CC[C@@]21C,133% (active),141%
N/C(=N/OS(=O)(=O)c1ccc([N+](=O)[O-])cc1)c1ccncc1,87% (inactive),85%
CC(=O)NC(CC(C)C)C(=O)NC(Cc1ccccc1)C(N)=O (stereo not drawn) (Ac-Leu-Phe-NH2; configuration not given here),91% (inactive),94%
COC(=O)c1cc(-c2ccc(C)o2)nc2ccccc12,96% (inactive),99%
O=C(CCCC(=O)OCC1CCCO1)OCC1CCCO1 (configuration not stated),84% (inactive),84%
CC(C)OC(=O)CC1C(=O)NCCN1C(=S)NC(=O)c1ccccc1Cl (configuration not stated),79% (inactive),80%
O=C(OCC1CCCN2CCCCC12)c1ccc2c(c1)OCO2 (configuration not stated),85% (inactive),81%
COc1ccc(/C=N\NC(=O)CCc2c(C)n[nH]c2C)c(OC)c1OC,82% (inactive),77%
O=C(NCc1ccc2c(c1)OCO2)c1ccc2c(c1)OCCO2,80% (inactive),80%
Cc1cccc(-c2ncc(CN3CCN(CC(C)C)C(CCO)C3)cn2)c1 (configuration not stated),80% (inactive),81%
CC1CCCc2sc3ncn(N)c(=N)c3c21 (configuration not stated),71% (inactive),71%
FC(F)(F)c1ccc(-c2noc(CN3CCCN(C4CCCCC4)CC3)n2)cc1,95% (inactive),100%
CCOC(=O)C1=C(N)Oc2c(c(=O)[nH]c3ccccc23)C1c1ccccc1 (configuration not stated),93% (inactive),96%
COc1ccc2c(c1)c(=O)oc1cc3occ(C(C)(C)C)c3cc12,92% (inactive),88%
